Experimental data from article PMC5540273 (PLoS ONE, 2017).

Tested on: T1, JNK3
T1 construct: gene MAPK10
Details: concentration: 1 μM, replicates: in singlicate; n = 1
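Note: KINOMEscan kinase panel screen.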

Row | Structure (SMILES) | %Inh [%]
1 | COc1cc(Nc2nccc(-c3c(-c4cccc(NC(=O)c5c(F)cccc5F)c4)nn4ncccc34)n2)cc(OC)c1OC [GSK327238] | 23
2 | CC(=O)Nc1nc2cnc(Nc3cc(NC(=O)c4cccc(C5(C#N)CC5)c4Cl)ccc3C)nc2s1 | 0
3 | Cc1ccc(C(=O)Nc2ccc(Nc3ccnc4cc(-c5nccs5)ccc34)cc2O)cc1.Cl [GW494702] | 9
4 | Nc1ncc(-c2cccnc2)c2scc(-c3ccc4c(c3)CCN4C(=O)Cc3ccccc3)c12 [GSK683281] | 9

Tested on: KIT-autoinhibited
Details: concentration: 1 μM, replicates: in singlicate; n = 1

Row | Structure (SMILES) | %Inh [%]
5 | COc1ccc(Nc2nccc(N3CCC(NC(=O)Nc4cccc(OC)c4)C3)n2)cc1 (stereo not drawn) [GSK1379742] | 31
6 | Cc1ccc(C)c(NC(=O)NC2CCN(c3ccnc(Nc4ccc(F)cc4)n3)C2)c1 (stereo not drawn) [GSK1379720] | 0
7 | c1ccc(-c2n[nH]cc2Nc2ccnc3ccccc23)nc1 [GW694077] | 0
8 | COc1cc(Nc2nccc(N3CCC(NC(=O)Nc4cccc(C(C)=O)c4)C3)n2)cc(OC)c1OC (stereo not drawn) [GSK1379753] | 0
9 | O=C(Nc1cccc(-c2nn3ncccc3c2-c2ccnc(Nc3ccccc3)n2)c1)c1c(F)cccc1F [GSK198271] | 20
10 | c1ccc(-c2cnc3nccnn23)cc1 [AH20685] | 0
11 | Cl.c1ccc(-c2ccc3c(Nc4ccc5[nH]ncc5c4)ccnc3c2)nc1 [GW440137] | 0
12 | Fc1ccc(-c2ncn(C3CCNCC3)c2-c2ccnc(Oc3ccc(-c4ccccc4)cc3)n2)cc1 [SB-245391] | 0
